High-throughput results as filed in PubChem.
DAX1 inh-1: DAX1 (NR0B1) inhibition, primary screen | HEK293T StAR-luciferase reporter, SF-1/DAX-1 repression relief | inhibition, % at 6.8 µM | hit rate 1.1% among 370,000 | AID 652010;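 active means inhibition above the mean over all tested compounds plus 3 SD, cut at about 3.6% in these data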;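 further: 0% = DAX-1 cells with DMSO and 100% = cells lacking DAX-1 with DMSO; higher inhibition means more luminescence from relief of DAX-1 repression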
SMARCA2 activ: SMARCA2 function activation, primary screen; MG213 cells, MMTV-luciferase reporter, dexamethasone, overnight; activation, % at 9.1 µM; hit rate 1% among 370,000; AID 652017; in the data active means activation above about 7.8%;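 further: 0% = vehicle wells and 100% = reference activator wells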
ssDAF-12 act: activates DAF-12 receptor from parasite S. stercoralis; HEK293 ssDAF-12/GRIP1 lit1-tk-luc reporter, luminescence; % of 3 µM dafachronic acid response; activation, % at 6.8 µM; hit rate 1% among 370,000; AID 652126;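 active means activation above the mean over all tested compounds plus 3 SD, cut at about 0.9% in these data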;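 further: 0% = DMSO-only wells and 100% = 3 µM delta7-dafachronic acid wells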
DAX1 inh-2: inhibitors of human orphan nuclear receptor DAX1 (NR0B1) | hit rate 0.99% among 340,000 | P51843 | HEK293 Gal4-DAX1 luciferase reporter, luminescence | AID 504766 | inhibition, % at 6.75 µM;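 active means inhibition above the mean over all tested compounds plus 3 SD, cut at about 4.2% in these data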;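 further: 0% = DAX1-transfected cells with DMSO and 100% = empty-vector control cells with DMSO; inhibition shows as a rise in luminescence from relieved DAX1 repression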
Target sequence (P51843 207-470 limits assumed): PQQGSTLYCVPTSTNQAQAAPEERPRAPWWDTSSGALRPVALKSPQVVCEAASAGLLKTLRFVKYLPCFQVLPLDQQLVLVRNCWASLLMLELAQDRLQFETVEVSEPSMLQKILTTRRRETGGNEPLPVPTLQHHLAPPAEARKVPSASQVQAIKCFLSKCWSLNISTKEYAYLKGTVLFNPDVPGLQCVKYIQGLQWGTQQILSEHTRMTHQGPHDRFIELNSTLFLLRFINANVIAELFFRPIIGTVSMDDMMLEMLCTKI
hcDAF-12 act: activators of H. contortus DAF-12 nuclear receptor | AID 652067 | HEK293 hcDAF-12 lit1-tk-luc reporter, luminescence; 0% DMSO, 100% Δ7-dafachronic acid | hit rate 1.4% among 370,000 | activation, % at 6.8 µM;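 active means activation above the mean of all tested compounds plus 3 SD, cut at about 5.5% in these data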;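 further: 100% = response to 3 µM Δ7-dafachronic acid high control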
hgDAF12 agonist: activates the H. glycines DAF-12 receptor ligand-binding domain; HEK293 GAL4-hgDAF12 UAS-luciferase reporter, agonist luminescence; normalized to butyrate control; activation, % at 6.8 µM; hit rate 1.8% among 370,000;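 active means activation above a cutoff set at the mean of all screened compounds plus 3 SD, cut at about 10% in these data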;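 further: 0% = DMSO wells and 100% = sodium butyrate wells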
An asterisk follows results filed as active; nt = no result shown. In the library only some 4.8% were active in any assay of this set; here they are far more common.

SMILES	DAX1 inh-1	SMARCA2 activ	ssDAF-12 act	DAX1 inh-2	hcDAF-12 act	hgDAF12 agonist
COc1cnn(-c2cccc(C)c2)c(=O)c1Cl	0	2	0	1	0	-3
Clc1ccccc1-c1nn2c(-c3cc(-c4ccccc4)n[nH]3)nnc2s1	-1	-2	-2	nt	-2	-2
CCOC(=O)c1cccc(NC(=O)CN(C)S(=O)(=O)c2cc(OC)ccc2OC)c1	-1	-2	-1	nt	-3	1
COc1cccc(C(=O)N[C@H](C(=O)N2CCC[C@H]2C(=O)NCc2ccccc2)C2CCCCC2)c1	0	-4	-1	nt	-1	0
CN(C(=O)c1cccc(NC(=O)Cc2ccc(NC(=O)C3CCCN(C(=O)C4CCC4)C3)cc2)c1)C1CCC1 (stereo unspecified)	-1	0	1.3*	-1	-2	-2
CC(C)N(C(=O)[C@H]1C[C@H](CC(=O)NCc2ccco2)C(=O)N2CCc3c([nH]c4cc(CCC(=O)N(C)C)ccc34)[C@]12C)C(C)C	2	7.9*	-1	1	1	7
C=CCn1c(SCC(=O)Nc2ccc(Br)cc2)nc(O)cc1=O	-2	-1	-1	0	-1	-2
Cn1nccc1C(=O)N/N=C/c1cccnc1	0	2	0	4.3*	2	2
S=C(Nc1ccccc1Oc1ccccc1)Nc1cccc(Cl)c1Cl	0	0	1.0*	0	4	0
COc1ccc(/C=C/C(=O)Nc2cc(C)nn2-c2nc3ccccc3n2Cc2cccc([N+](=O)[O-])c2)cc1	2	0	1.0*	2	4	3
COC(=O)[C@]12C[C@H](CC(=O)N3CCC(c4ccccc4)CC3)C(=O)N(Cc3ccc(Cl)cc3Cl)C1=C[C@H](C(C)(C)C)O[C@@H]2C	0	-1	1.1*	nt	-1	-3
COC(=O)C1=C(C)N(Cc2cccc(C(F)(F)F)c2)C(=NCc2ccccc2C(F)(F)F)NC1c1ccc(Cl)cc1 (stereo unspecified)	-1	-6	-1	nt	-2	2
CN(Cc1ccco1)C(=O)c1cccc2c1C(=O)N(Cc1cccnc1)C2	0	-2	0	nt	3	-2
O=C(OCC#CCSc1nnc(-c2cccc3ccccc23)o1)C1CCC1	nt	nt	-1	nt	-4	1
CC1CCCN(C(C(=O)Nc2ccc3c(c2)OCO3)c2ccccc2)C1 (stereo unspecified)	1	-4	0	0	6.3*	6
COC(=O)N1C[C@H](OCc2ccc3c(c2)OCO3)[C@H]2C[C@@H]1c1ccccc1O2	0	-4	-1	nt	1	-4
CCOc1ccc2nc(-c3ccccc3)[nH]c2c1	0	3	0	-2	5	12*
COc1cc2[nH]c3c(=O)n(CCN(C(C)C)C(C)C)cnc3c2cc1OC	2	-4	-1	1	-1	-1
COc1ccc(Br)c(-c2nnc(CS(=O)(=O)c3ccccc3)o2)c1	1	3	-1	0	0	11*
Cc1nn(-c2ccccc2)c(N)c1C(O)(CSc1nccn1C)C(F)(F)F (stereo unspecified)	0	-2	0.9*	0	-2	1
CCN(CCN(C)C)C(=O)Cn1ncc2c1-c1cc(C)ccc1OC2	0	3	-1	5.6*	-1	2
Cc1ccc(S(=O)(=O)N(C)[C@H]2C[C@H]3c4cc(-c5ccccc5C)ccc4CCN3C[C@H]2[C@H](C)O)cc1	0	-2	-1	nt	-2	5
Clc1cccc(-c2csc(Nc3cccnc3)n2)c1	0	-2	0	1	5.8*	5
COc1ccccc1NC(=O)CCC(=O)N/N=C(/C)c1ccc(C)cc1	0	-1	-1	8.4*	1	-1
O=C(CSc1nnc(-c2cccnc2)n1-c1ccc(Cl)cc1)c1ccc(F)cc1	-1	-3	-2	nt	-1	1
CCCNC(=O)c1csc(Nc2cccc3ccccc23)n1	0	-4	-1	-2	1	1
Clc1ccc(Nc2nc3cccnc3s2)cc1	1	1	0	2	4	11*
COc1cc(/C=N/NC(=O)C(Cc2c[nH]c3ccccc23)NC(=O)OCC(C)C)cc([N+](=O)[O-])c1OCc1ccccc1 (stereo unspecified)	0	-3	0	5.2*	1	-2
CC(C)CC(=O)Nc1ccc([N+](=O)[O-])cc1Cl	1	-1	-1	4.3*	-1	1
Cc1cc(NC(=O)CSCC(=O)Nc2nc3ccccc3[nH]2)no1	3	-1	1	1	5.8*	3
